The first assay deals with UTS2D. The experiment in a line: pooled miR-30 sensor sort-seq; sequence = guide strand. The settings on record: shRNA.
As to TTAGGAGTCCAAAGCAAACAGT, the sensor-assay potency score (higher = more potent) was -1.23.

ATTTTTATTCAGTAGAGCCAGC had a sensor-assay potency score (higher = more potent) of -1.2.

The sequence AAAGTTAGGAGTCCAAAGCAAA showed a sensor-assay potency score (higher = more potent) of -1.56.

TAGGAGTCCAAAGCAAACAGTG came in with a sensor-assay potency score (higher = more potent) of -0.558.

Sequence TTGTAAAAAAATCAACACGGAT had a sensor-assay potency score (higher = more potent) of -1.39.

Another assay has as its target UXS1. The assay is described as above. The settings on record: shRNA.
TTTGTTTAAACCTTCCTCCAGC gave a sensor-assay potency score (higher = more potent) of -0.24.

Regarding TTAGTGGTTCAACCATCTCTTC, the sensor-assay potency score (higher = more potent) was -1.31.

The sequence TTGTCTGAGACCCGGATCCGTA gave a sensor-assay potency score (higher = more potent) of -1.19.

TATACATGTAGTTTGGAGGGGA registered a sensor-assay potency score (higher = more potent) of 0.245.

TATCTGGTCAACCTCGATGTAG had a sensor-assay potency score (higher = more potent) of -1.33.

On to TAATTAACTGAGCAAATTCTAG, for which the sensor-assay potency score (higher = more potent) was -1.25.

Consider TAGGATTGTGTGTTCTTCTGGG, for which the sensor-assay potency score (higher = more potent) is 0.906.

The sequence TTTTAGTTCACCATTTTCCTGG displayed a sensor-assay potency score (higher = more potent) of 0.218.

As to TTCAACCATCTCTTCAATCTTG, the sensor-assay potency score (higher = more potent) is -0.0638.

For the sequence TTAACTGAGCAAATTCTAGGAT, the sensor-assay potency score (higher = more potent) came to 0.0899.

Consider TAGATCGCTGACGTACTGGAAC, for which the sensor-assay potency score (higher = more potent) was -0.778.

TAACTGAGCAAATTCTAGGATT came in with a sensor-assay potency score (higher = more potent) of -0.862.

For the next assay, the target named is VAMP1. The description is as above. The settings on record: shRNA.
TTGACTGCAAAGTCCCAGGGTT yielded a sensor-assay potency score (higher = more potent) of 0.215.

ATGATCATCATCTTGCAGTTTT: the sensor-assay potency score (higher = more potent) is -0.861.

TGCTGTAGTCGTCTGTTACTGG registered a sensor-assay potency score (higher = more potent) of -0.0703.

For TTTGGTGGAAGTACAACTGTTG, the sensor-assay potency score (higher = more potent) was determined as 0.106.

Sequence TTTAGCTTGGCAGCACTGCTCT gave a sensor-assay potency score (higher = more potent) of -0.465.

Sequence ATAACTACCACGATGATGGCAC had a sensor-assay potency score (higher = more potent) of 0.289.

Sequence TAGTCGTCTGTTACTGGTCATG had a sensor-assay potency score (higher = more potent) of -1.49.

Sequence TTTTGTTGCACATTTGCTCATG came in with a sensor-assay potency score (higher = more potent) of -0.374.

On to AGCATGATCATCATCTTGCAGT, for which the sensor-assay potency score (higher = more potent) was -1.92.

Sequence TATGATGTCCACCACCTCCTCC returned a sensor-assay potency score (higher = more potent) of -0.679.

In turn, TTACTGGTCATGTTAGGAGGAG showed a sensor-assay potency score (higher = more potent) of -0.535.

For TAGCTTGGCAGCACTGCTCTCA, the sensor-assay potency score (higher = more potent) was -0.655.

The target in the next assay is VAMP8. Described as above. The following applies: shRNA.
The sequence ATCTTCACGTTCTTCCACCAGA gave a sensor-assay potency score (higher = more potent) of -1.17.

The sequence TTCTGGGTCATAATATTCTTAA gave a sensor-assay potency score (higher = more potent) of -1.25.

In the case of ATGATAAAAACAATCACGCAGA, the sensor-assay potency score (higher = more potent) was -0.843.

TAATATTCTTAACTCCCTCCAC came in with a sensor-assay potency score (higher = more potent) of 0.103.

Turning to AGATCCTCTGTCTTGTTGCGGA, the sensor-assay potency score (higher = more potent) was -1.4.

Regarding TTTGCAGGTTCCGCACACGATC, the sensor-assay potency score (higher = more potent) is -1.07.

On to AAGGACAATCATCTTCACGTTC, for which the sensor-assay potency score (higher = more potent) was -0.269.

The sequence TCTTCCACCAGAATTTTCGAGC registered a sensor-assay potency score (higher = more potent) of -0.564.

TTTCGAGCCACCTTCTGCGATG returned a sensor-assay potency score (higher = more potent) of -0.89.

ATGTCGTCTTGAAGTGCTCAGA had a sensor-assay potency score (higher = more potent) of -1.56.

TTTTCGAGCCACCTTCTGCGAT showed a sensor-assay potency score (higher = more potent) of -1.17.
Note: reference of the scale not given here.
